Compound activity (PubChem BioAssay)
Only some compounds are listed: those with a hit (about 1.3% of all), similar ones and a draw of the others.
IL-2 act – activates IL-2 in a cell-based reporter assay. activation, % (series mostly up to about 46 µM). IL-2 activation reporter assay, cell-based qHTS; stimulated with anti-CD3/CD4/CD28 beads; in transgenic mouse T cells. 360,000 compounds, 0.065% hits; in the data active = activation above about 50%; inconclusive = mostly about 30% to 49%; note: 0% is about no effect
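Using fluorescent plate cytometry, EGFP and DsRed are detected in transgenic mouse T cells stimulated 18 h at 37 degrees C with antibody-coated beads after 60 min compound pretreatment.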
PTAP TSG101 blk – blocks PTAP/TSG101 interaction to inhibit HIV-1 budding | Q99816 | Fluorescence polarization, FITC-PTAP peptide / Tsg101 binding | Potency, µM (titrated, usually from 115 µM), without a hit: at the highest dose activity change, negative = inhibition, usual class: inhibitors | 340,000 tested, under 10 active | AID 493005; active = well fitted inhibition curve with a large enough effect in the main read-out, with a control signal flat, not every such curve was filed as active; inconclusive = small, poorly fitted or top-dose-only effect, or effect the other way, or a change in a side signal; inactive = no such curve, though single readings can be large or run the other way; note: potency is the fitted concentration of half-maximal effect; % of control where 0% means no effect
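FP read-out: FITC-PTAP peptide, 50 nM final, binding Tsg101 binding domain, 10 uM final; 20 min, r.t.; 10 mM HEPES pH 7.5, 0.15 M NaCl, 0.01% Tween 20, 3 mM EDTA, 0.1 mM TCEP.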
BRCA1 expr up – increases BRCA1 expression; MCF7-BRCA1-FFLuc reporter, luminescence, 48 h; response scale: scaled: vehicle 0%, 10 µM genistein 100%; Potency, µM (top dose mostly 46.1 µM), for the others: at the top dose activation, actives largely listed as activators; 380,000 compounds, 1.1% hits; note: potency is the fitted concentration of half-maximal effect; nearly all actives have a fitted effect of over 80% in size
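Luminescence from a BRCA1-driven firefly luciferase in MCF7 cells was read after 48 h compound exposure at 37 C. Data normalized against DMSO and a 10microM genistein activation control, then curve-fitted across the titration.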
TRPML1 blocker – human mucolipin-1 channel inhibition | TRPML1-inducible cells, Ca2+ dye fluorescence, FDSS; hits give low values; inhibition of EC80 agonist-evoked calcium signal | activity change, negative = inhibition, % (concentration not given with the values) | 390,000 compounds, 0.02% hits; in the data active = activity change below about -50%; inconclusive = between about -30% and that limit;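 note: stimulus is agonist 54-4 at its EC80 concentration; % is set by controls: 0 for no effect and ±100 for the full control effect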
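TRPML1-DL cells, Tet-induced overnight (~16 h, 37 °C) at 1,500 cells/well, were loaded with Ca8 no-wash dye plus quencher for 45-90 min at room temperature. Compounds were pinned during FDSS kinetic reading; agonist 54-4 at EC80 (4 uM final) then added.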
PKM2 activator – increases activity of human pyruvate kinase M2. 260,000 compounds, 0.34% hits. AID 1631. purified PKM2, Kinase-Glo ATP luminescence, activation; response scale: 0% is enzyme alone, no compound. Potency, µM (titrated, usually from 57.5 µM), for inactives: at the highest dose activation, actives largely listed as activators. P14618; note: potency is the fitted concentration of half-maximal effect; % is set by controls: 0 for no effect and ±100 for the full control effect; nearly all actives have a fitted effect of over 55% in size
Target sequence (P14618 whole entry, looked up): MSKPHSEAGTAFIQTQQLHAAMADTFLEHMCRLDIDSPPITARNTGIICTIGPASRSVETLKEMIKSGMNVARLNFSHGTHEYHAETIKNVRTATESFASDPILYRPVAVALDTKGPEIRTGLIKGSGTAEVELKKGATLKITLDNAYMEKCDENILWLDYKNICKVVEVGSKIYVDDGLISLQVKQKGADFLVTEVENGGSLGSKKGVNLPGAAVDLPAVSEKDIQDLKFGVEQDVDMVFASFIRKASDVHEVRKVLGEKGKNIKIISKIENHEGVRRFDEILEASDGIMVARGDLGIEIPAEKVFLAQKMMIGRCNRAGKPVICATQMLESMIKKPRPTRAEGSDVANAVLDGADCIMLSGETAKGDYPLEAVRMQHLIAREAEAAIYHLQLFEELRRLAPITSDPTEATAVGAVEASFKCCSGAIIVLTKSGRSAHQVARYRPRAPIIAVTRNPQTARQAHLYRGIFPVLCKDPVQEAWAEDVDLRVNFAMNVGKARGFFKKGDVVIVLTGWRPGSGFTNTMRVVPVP
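hPK-M2, >95% pure; 0.1 mM ADP / 0.5 mM PEP final; imidazole pH7.2 buffer w/ 7 mM MgCl2, 50 mM KCl; 1 h RT; Kinase-Glo lum. Intermediate enzyme activity for dual inhibitor/activator qHTS.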
TRPML1 ag – activates the human TRPML1 channel; Q9GZU1; TRPML1-expressing cells, Ca2+ dye fluorescence, FDSS; activation, % (concentration not given with the values); 410,000 compounds, 0.12% hits; AID 624414; in the data active = activation above about 50%; inconclusive = mostly about 30% to 49%; note: 0% is about no effect
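TRPML1-DL cells, Tet-induced overnight (~16 h, 37 degrees C), loaded 45-90 min at room temperature with Ca8 no-wash calcium dye plus quencher. FDSS fluorescence: 10 s baseline, compound pin-transfer, 110 s agonist read, then EC80 54-4 (4uM final) and 110 s antagonist read.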
Active calls of the source: *; u = inconclusive; x = no result given. Unless noted, calls come from the whole dose curve; as a rule, active = well fitted activation curve with a large enough effect; inconclusive = small, poorly fitted or top-dose-only effect; inactive = no such curve, though single readings can be large or run the other way.

SMILES | IL-2 act | PTAP TSG101 blk | BRCA1 expr up | TRPML1 blocker | PKM2 activator | TRPML1 ag
CC(=O)N1CCN(S(=O)(=O)c2ccc3c(c2)OCCO3)CC1 | 0 | -5% | -2% | -7 | x | 1
COc1cccc(COc2ccc3c(C)cc(=O)oc3c2)c1 | -7 | -4% | 2.8µM* | 11 | x | 2
O=C(NCC1CC1)NC(=O)c1ccccc1F | 0 | x | 13µM* | x | x | 0
Cc1cc2oc(=O)cc(CN(C)Cc3cccc(F)c3)c2cc1C | -4 | -3% | 11µM* | 13 | x | 3
COc1ccccc1NC(=O)CSc1nc(N)c(C#N)cc1C#N | 0 | 8% | -8% | 19 | 14µM* | 0
Clc1cccc2sc(N3CCCC3)nc12 | -3 | -7% | u | -10 | -5% | 1
C=CCn1c(SCC(N)=O)nc2scc(-c3ccc(C)o3)c2c1=O | -2 | -6% | u | -7 | 32µM* | 4
COc1ccc(OCc2nc3ccccc3n2Cc2ccc(C(C)(C)C)cc2)cc1 | x | x | 4.5µM* | 10 | x | 2
COc1ccc2c(c1)CC/C(=C\Nc1ccc3c(c1)OCO3)C2=O | -1 | -2% | 3.2µM* | -6 | -1% | 5
Cc1ccc(S(=O)(=O)c2nnn3c2nc(NCc2ccccc2Cl)c2sccc23)cc1 | x | x | x | 16 | x | 0
CCCCCCCn1c2c(c(=N)c3ccccc31)CCC2 | -3 | -1% | -66% | 8 | -5% | 4
COC(=O)c1sc(-c2ccc(Cl)cc2)cc1N | -2 | 0% | 4µM* | 21 | -10% | 2
COc1ccc(/C=C2\SC(=O)N(CCNC(=O)C3CSC4(C)CCC(=O)N34)C2=O)cc1 (stereo not given) | -1 | -9% | 29% | -5 | x | 0
CC(=O)NC1Sc2ccccc2N=C1c1ccccc1 (stereo not given) | 0 | -1% | 10µM* | -5 | -13% | 0
CC1=NN(c2ccccc2)C(c2ccco2)C1 (stereo not given) | 0 | -7% | 9% | -12 | x | 1
c1ccc(-c2nc(SCC3CCCCO3)n[nH]2)cc1 (stereo not given) | x | x | u | x | x | -1
Cn1c(C(=O)NCc2ccccn2)cc2c(=O)n3ccccc3nc21 | 0 | -10% | 5µM* | 31 | 6% | 0
Cc1ccc(/C=N/Nc2ccccn2)s1 | -4 | -5% | 11µM* | 9 | 2% | 0
CC(C)c1ccc(OCC(=O)N2CCCCCC2)c(Br)c1 | -1 | 1% | 10µM* | -4 | -1% | 0
S=C(c1ccc(-c2cccc(Cl)c2)o1)N1CCOCC1 | -3 | -7% | 3.5µM* | 15 | 2% | 0
COc1cccc(C(=O)NCCSc2ccc(F)cc2)c1 | 0 | -1% | 11µM* | 1 | -2% | 0
O=C(Nc1ccccc1C(=O)O)c1ccc(Br)o1 | 0 | -4% | 14µM* | 10 | -13% | 1
CC(C)(C)c1ccc(C(=O)NC(=S)N2CCOCC2)cc1 | -1 | -1% | 10µM* | 0 | -12% | 0
CCOc1ccc(NC(=O)CCc2c(C)nn(-c3ccc(N4CCCCC4)nn3)c2C)cc1 | -3 | -4% | 11µM* | -10 | x | 2
C=CCn1c(-c2ccc(OC)cc2)nc2ccccc21 | 1 | -2% | 10µM* | -5 | 5% | 0
SMILES | IL-2 act | PTAP TSG101 blk | BRCA1 expr up | TRPML1 blocker | PKM2 activator | TRPML1 ag
COc1ccc(C2N=C(c3ccccc3)NO2)cc1OC (stereo not given) | -1 | 0% | 70% | 10 | 0% | 0
CCOc1ccc(N(C)C(=O)C2CCN(S(=O)(=O)c3ccc4c(c3)CCCN4C(C)=O)CC2)cc1 | x | x | x | 18 | x | 0
O=S(=O)(Nc1cccc2cccnc12)c1ccc(S(=O)(=O)N2CCCC2)cc1 | -2 | -1% | -67% | -3 | 29% | 66*
N#CCCSc1ccccc1NC(=O)c1ccc(S(=O)(=O)N2CCCC2)cc1 | x | x | x | x | 20µM* | x
Oc1ccccc1C=NN=Cc1c(O)ccc2ccccc12 | 52* | u | -59% | -12 | x | 5
COc1ccc(-n2c(SCC(=O)NCC3CCCO3)nc3ccccc32)cc1 (stereo not given) | 0 | -5% | -36% | 28 | 2% | 7
COc1cc(OC)c(NS(=O)(=O)c2cc3c(cc2C)NC(=O)CO3)cc1Cl | x | x | x | -8 | x | 2
O=C(NCc1ccccc1)c1noc2c1CCCC2 | -1 | -15% | -40% | -16 | 0% | 0
Nc1nc[nH]c(=O)c1N | x | x | 3% | x | x | 0
CCCn1nc(NC(=O)c2ccco2)c2cc3cc(C)ccc3nc21 | 0 | -5% | 40% | -19 | 1% | 5
Oc1c(C(Nc2cccnc2)c2ccccc2F)ccc2cccnc12 (stereo not given) | x | x | -65% | x | x | -1
CC(C)[C@H]1COCCS(=O)(=O)N1Cc1cccc([N+](=O)[O-])c1 | x | x | x | x | x | -1
N#CCCn1c(SCC(=O)NCC2CCCO2)nc2ccccc21 (stereo not given) | 1 | -3% | 0% | 4 | 20µM* | 1
CCOc1ccc(OCc2ccc(C(=O)Nc3cccnc3)o2)cc1 | 0 | 1% | 10% | -10 | -5% | 5
COC(=O)c1ccccc1NC(=O)c1cnn2c1NC(=C1CC1)C=C2C(F)F | x | x | -24% | x | x | -1
CCOc1ccc(Nc2c(S(=O)(=O)c3ccc(C)cc3)cnc3ccc(F)cc23)cc1 | x | x | x | -13 | x | 63*
COc1ccc(C(=O)N/N=C/C(=O)c2ccccc2)cc1 | -1 | -2% | 5.6µM* | -17 | -16% | 1
CCc1ccccc1NC(=O)CCn1cccn1 | x | x | x | -17 | x | 0
Cc1ccc(OCCCSc2ncccn2)cc1C | 3 | -4% | u | 4 | 10% | 2
COc1ccc(/[N+]([O-])=C/c2ccoc2)cc1 | 1 | 0% | 11µM* | -8 | x | -1
Cc1cccc(Cn2cnc3c(cnn3C(C)(C)C)c2=O)c1 | x | x | x | 8 | x | 1
Cc1cccc(S(=O)(=O)c2c(N)n(Cc3ccco3)c3nc4ccccc4nc23)c1 | 2 | -1% | -71% | -5 | 22µM* | 4
O=C(NC1=NCCS1)c1ccc(-c2ccc(Cl)cc2)o1 | -2 | -7% | 2.8µM* | 21 | 2% | 0
COc1ccc(NC(C)C(=O)N/N=C/c2ccccc2OCc2ccc(Br)cc2)cc1 (stereo not given) | 1 | -4% | 4µM* | 6 | 14% | -1
O=C(N[C@H]1/C=C\[C@@H](O)CCCC1)OCc1ccccc1 | 0 | 1% | 4.5µM* | 64 | x | -1
